We go through 40 compounds from PubChem BioAssay (Tox21).

Inconclusive results are not listed. Where a call stands in place of a potency, no number is given. Some compounds were tested as several samples or in several runs, with calls that do not always agree. The source made the active and inactive calls. Calls come from the whole dose curve; as a rule, active = well fitted inhibition curve with a large enough effect in the repeat runs; inconclusive = weak or mixed curves, or effect the other way; inactive = no such curve, though single readings can be large or run the other way.
Potency is the fitted concentration of half-maximal effect.

In this assay the target is Nuclear receptor ROR-gamma (Homo sapiens) (UniProt P51449). In words: qHTS assay to identify small molecule antagonists of the retinoid-related orphan receptor gamma (ROR-gamma) signaling pathway (AID 1159521; note: nearly all actives have a fitted effect of over 50% in size; for activity change, negative = inhibition: top concentration of the series differs between compounds). To be noted: Tet-on RORgamma CHO cells, RORE-luciferase, 16 h; series mostly up to 92.4 µM; activity change, negative = inhibition: at the top concentration. From the text: U.S. Tox21 Program National Center for Advancing Translational Sciences [NCATS] NIH Chemical Genomics Center [NCGC] U.S. Environmental Protection Agency [EPA] National Institutes of Environmental Health Sciences [NIEHS] National Toxicology Program [NTP] U.S. Food and Drug Administration [FDA] Tox21 Assay Overview: Nuclear steroid hormone receptors are involved in many biological processes including inflammatory responses, cell proliferation, and apoptosis. Environmental factors or compounds disrupting these nuclear receptor pathways and gene expression may promote susceptibility to immunotoxicants and autoimmune diseases. One important group of these expression factors are the retinoid-related orphan receptors. To assess compounds that may interfere with the retinoid-related orphan receptor gamma (ROR-gamma) transcription factor, a cell-based luciferase assay was used. The CHO cell-based assay utilizes a TET-inducible ROR expression factor and ROR response element-LUC reporter gene. Reporter gene activity was induced using Doxycycline Hyclate and measured after 16 hr incubation. Tet-on ROR gamma CHO cells were used to screen against the Tox21 10K compound library for ROR gamma antagonists by quantification of decreased reporter gene activity in terms of decreased luminescence.
Tox21 Assay Protocol Summary: Tet-on ROR gamma CHO cells were dispensed at 1,000 cells in 4 uL of culture medium per well into white wall/solid bottom 1536-well plates using a Multidrop Combi (Thermo Scientific, Waltham, MA) dispenser. Following incubation at 37 C and 5% CO2 for 4 hr, 23 nL of compounds dissolved in DMSO, positive controls or DMSO only were transferred by a Pintool station (Kalypsys, San Diego, CA) and after 2 hr incubation at 37 C, one ul of 1 uM (final concentration) of Doxycycline Hyclate was added to all the wells by using a Flying Reagent Dispenser (FRD) (Aurora Discovery, San Diego, CA). After 16 hr incubation at 37 C and 5% CO2, 5 uL of ONE-Glo reagent (Promega Corporation, Madison, WI) was added to each assay plate using FRD. After 30 min incubation at room temperature, luminescence was quantified on a ViewLux plate reader (Perkin Elmer, Waltham, MA).
In general terms: In qHTS, concentration-response curves come from the screen itself.
Take `Clc1ccccc1Cl`: the Potency entry is “inactive”. Consider `COCCl`, for which the Potency result is “inactive”. Same read-out and setting: in the case of `O=c1ccc(=O)[nH][nH]1` it was “inactive”. Same read-out and setting: the result for `ClCCBr` reads “inactive”. Same read-out and setting: in the case of `CC(C)C1(C)N=C(c2nc3ccccc3cc2C(=O)O)NC1=O` (stereo not given) it was “inactive”.

On to `CCNc1nc(NC(C)C)nc(SC)n1`, for which the “activity change, negative = inhibition” value was -12.5% (inactive). On to `O=[N+]([O-])c1ccccc1`, for which the Potency result was “inactive”. For the compound `O=[N+]([O-])c1ccc(Oc2ccc(Cl)cc2Cl)cc1`, the “activity change, negative = inhibition” value is 2.28% (inactive).

As for `C=C(C)CCl`, the Potency entry is “inactive”. Still for that read-out and setting: the result for `CC(C)C#N` reads “inactive”.

Take `O=NN1CCCC1`: the Potency is 10.1 µM (active) and inactive.

Regarding `CC(C)(C)C(O)(CCc1ccc(Cl)cc1)Cn1cncn1` (stereo not given), the “activity change, negative = inhibition” value is -17.8% (inactive).

As for `O=c1[nH]c2ccccc2c(=O)o1`, the Potency result is “inactive”. In the case of `Nc1ccc(Oc2ccc(N)cc2)cc1`, the Potency result was “inactive”. On the same count and under the same terms, in the case of `C[C@]12CC[C@H]3[C@@H](CC[C@@]45O[C@@H]4C(O)=C(C#N)C[C@]35C)[C@@H]1CC[C@@H]2O` it was 48.6 µM (active); in that of `CCCC1COC(Cn2cncn2)(c2ccc(Cl)cc2Cl)O1` (stereo not given), 43.3 µM (active).

For `COP(N)(=O)SC` (stereo not given), the “activity change, negative = inhibition” value was 12.4% (inactive). `O=C(O)c1ccccn1`: the Potency entry is “inactive”. On the same count and under the same terms, in the case of `CCC[CH2][Sn]([Cl])([Cl])[Cl]` it was “inactive”.

As to `CC(C)NC(=O)N1CC(=O)N(c2cc(Cl)cc(Cl)c2)C1=O`, the “activity change, negative = inhibition” value is -9.94% (inactive). Same read-out and setting: the result for `O=c1[nH]c(=O)[nH]c(=O)[nH]1` reads 0.968% (inactive).

For the compound `Cc1[nH]c(=O)n(C(C)(C)C)c(=O)c1Cl`, the Potency entry is “inactive”. Regarding `CCCCOC(=O)c1ccccc1C(=O)OCCCC`, the “activity change, negative = inhibition” value was 2.07% (inactive). For the compound `COc1ccc2c3c1O[C@H]1[C@@H](O)C=C[C@H]4[C@@H](C2)N(C)CC[C@@]341`, the Potency is 60.1 µM (active) and inactive. Still for that read-out and setting: the result for `O=C(NC(=O)c1c(F)cccc1F)Nc1cc(Cl)c(OC(F)(F)C(F)C(F)(F)F)cc1Cl` (stereo not given) reads “inactive”; that for `CCOP(OCC)OCC`, “inactive”; that for `CCN(CC)c1ccccc1`, “inactive”. For the compound `CCOC(=O)c1ccccc1C(=O)OCC`, the Potency entry was “inactive”.

For `CCN(CC)CCO`, the Potency result was “inactive”. On the same count and under the same terms, the result for `CC1OC(C)OC(C)O1` (stereo not given) reads “inactive”; that for `Cc1cc(-c2cc(C)c(N)c(C)c2)cc(C)c1N`, “inactive”; that for `CCCCCOC(=O)c1ccccc1C(=O)OCCCCC`, “inactive”.

As for `CC(Br)C(=O)O` (stereo not given), the Potency result was “inactive”. Same read-out and setting: the result for `CC(C)(C)OOC(=O)c1ccccc1` reads “inactive”; that for `O=Cc1cccc(Oc2ccccc2)c1`, “inactive”; that for `C1CC2OC2CC1C1CO1` (stereo not given), “inactive”. On the same count and under the same terms, in the case of `[N-]=[N+]=[N-]` it was “inactive”. For the compound `O=c1n(Cl)c(=O)n(Cl)c(=O)n1Cl`, the “activity change, negative = inhibition” value was 4.6% (inactive).

In the case of `CCCCN(CC)C(=O)SCCC`, the Potency entry was “inactive”. `OC(O)C(Cl)(Cl)Cl`: the Potency entry was “inactive”.
